High-throughput results as filed in PubChem.
G9a inh: G9a (human) methyltransferase inhibition; Q96KQ7; G9a H3K9 monomethylation, AlphaScreen, 2 h; Potency, µM (top dose mostly 102 µM), for the others: at the highest dose activity, negative = inhibition, most hits filed as inhibitors; 8.8% of 350,000 active; AID 504332; also: potency is read from the fitted curve at half-maximal effect; % is scaled to controls: 0 for no effect and ±100 for the full control effect; nearly all actives have a fitted effect of over 75% in size
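Using a bead-based AlphaScreen, monomethylated H3K9 product from 2 h room-temperature reactions (G9a 20 nM, peptide 500 nM, SAM 20 uM) was detected with 0.5 ug/mL rabbit anti-H3K9me1 antibody.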
JMJD2A Tudor: blocks the human JMJD2A Tudor domain; O75164; AlphaScreen JMJD2A-Tudor / H3K4me3 peptide binding; Potency, µM (titrated, usually from 114 µM), for inactives: at the top dose activity change, negative = inhibition, hits mostly inhibitors; 4.4% of 390,000 active; AID 504339; also: potency is read from the fitted curve at half-maximal effect; % is scaled to controls: 0 for no effect and ±100 for the full control effect; nearly all actives have a fitted effect of over 50% in size
Six1-Eya2 inh: inhibitors of human Six1/Eya2 interaction. AlphaScreen GST-Six1/His-Eya2 binding, biochemical; active compounds read low. activity change, % (no concentration beside the values). 0.56% of 360,000 active. AID 651725; in the data active = activity change below about -65%; inconclusive = mostly about -30% to -63%; also: % is scaled to controls: 0 for no effect and ±100 for the full control effect
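AlphaScreen luminescence read after one hour at 37 °C in darkness. Pin-transferred compounds met GST-Six1 and His-Eya2 protein (5X stock 250 nM/500 nM) plus glutathione donor and Ni-chelate acceptor beads (5X, 50 ug/mL).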
CtBP-E1A inh: blocks the CtBP interaction with E1A; AlphaScreen GST-E1A/His-CtBP binding, 1536-well; active compounds read low; activity change, % (no concentration beside the values); 0.49% of 340,000 active; AID 651724; in the data active = activity change below about -65%; inconclusive = mostly about -30% to -63%; also: % is scaled to controls: 0 for no effect and ±100 for the full control effect
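Homogeneous bead-based format: GST-tagged E1A captured on glutathione donor beads, His-tagged CtBP on nickel acceptor beads; compounds precede bead addition by 2 h at 37 °C.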
HP1b binding inh: blocks HP1-beta chromodomain binding to methylated histone tails. P83916. AlphaScreen HP1-beta / biotin-H3K9me3 peptide binding. Potency, µM (top dose mostly 114 µM), for inactives: top-dose activity change, negative = inhibition, hits mostly inhibitors. 0.56% of 390,000 active; also: potency is read from the fitted curve at half-maximal effect; nearly all actives have a fitted effect of over 70% in size
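AlphaScreen: HP1-beta (50 nM) preformed 30 min with biotin-H3(1-18)K9me3 peptide (50 nM) in PBS pH 7.4, 0.01% Tween-20. Compound added for 30 min at RT, then streptavidin donor/nickel chelate acceptor beads (10 ug/mL) for 30 min.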
BAZ2B block: blocks human BAZ2B; Q9UIF8; AlphaScreen BAZ2B-H3K14Ac peptide displacement; Potency, µM (highest dose often 114 µM), for inactives: at the top dose activity change, negative = inhibition, actives largely listed as inhibitors; 4.4% of 360,000 active; also: potency is read from the fitted curve at half-maximal effect; % is scaled to controls: 0 for no effect and ±100 for the full control effect; nearly all actives have a fitted effect of over 60% in size
Target sequence (Q9UIF8 whole entry, looked up): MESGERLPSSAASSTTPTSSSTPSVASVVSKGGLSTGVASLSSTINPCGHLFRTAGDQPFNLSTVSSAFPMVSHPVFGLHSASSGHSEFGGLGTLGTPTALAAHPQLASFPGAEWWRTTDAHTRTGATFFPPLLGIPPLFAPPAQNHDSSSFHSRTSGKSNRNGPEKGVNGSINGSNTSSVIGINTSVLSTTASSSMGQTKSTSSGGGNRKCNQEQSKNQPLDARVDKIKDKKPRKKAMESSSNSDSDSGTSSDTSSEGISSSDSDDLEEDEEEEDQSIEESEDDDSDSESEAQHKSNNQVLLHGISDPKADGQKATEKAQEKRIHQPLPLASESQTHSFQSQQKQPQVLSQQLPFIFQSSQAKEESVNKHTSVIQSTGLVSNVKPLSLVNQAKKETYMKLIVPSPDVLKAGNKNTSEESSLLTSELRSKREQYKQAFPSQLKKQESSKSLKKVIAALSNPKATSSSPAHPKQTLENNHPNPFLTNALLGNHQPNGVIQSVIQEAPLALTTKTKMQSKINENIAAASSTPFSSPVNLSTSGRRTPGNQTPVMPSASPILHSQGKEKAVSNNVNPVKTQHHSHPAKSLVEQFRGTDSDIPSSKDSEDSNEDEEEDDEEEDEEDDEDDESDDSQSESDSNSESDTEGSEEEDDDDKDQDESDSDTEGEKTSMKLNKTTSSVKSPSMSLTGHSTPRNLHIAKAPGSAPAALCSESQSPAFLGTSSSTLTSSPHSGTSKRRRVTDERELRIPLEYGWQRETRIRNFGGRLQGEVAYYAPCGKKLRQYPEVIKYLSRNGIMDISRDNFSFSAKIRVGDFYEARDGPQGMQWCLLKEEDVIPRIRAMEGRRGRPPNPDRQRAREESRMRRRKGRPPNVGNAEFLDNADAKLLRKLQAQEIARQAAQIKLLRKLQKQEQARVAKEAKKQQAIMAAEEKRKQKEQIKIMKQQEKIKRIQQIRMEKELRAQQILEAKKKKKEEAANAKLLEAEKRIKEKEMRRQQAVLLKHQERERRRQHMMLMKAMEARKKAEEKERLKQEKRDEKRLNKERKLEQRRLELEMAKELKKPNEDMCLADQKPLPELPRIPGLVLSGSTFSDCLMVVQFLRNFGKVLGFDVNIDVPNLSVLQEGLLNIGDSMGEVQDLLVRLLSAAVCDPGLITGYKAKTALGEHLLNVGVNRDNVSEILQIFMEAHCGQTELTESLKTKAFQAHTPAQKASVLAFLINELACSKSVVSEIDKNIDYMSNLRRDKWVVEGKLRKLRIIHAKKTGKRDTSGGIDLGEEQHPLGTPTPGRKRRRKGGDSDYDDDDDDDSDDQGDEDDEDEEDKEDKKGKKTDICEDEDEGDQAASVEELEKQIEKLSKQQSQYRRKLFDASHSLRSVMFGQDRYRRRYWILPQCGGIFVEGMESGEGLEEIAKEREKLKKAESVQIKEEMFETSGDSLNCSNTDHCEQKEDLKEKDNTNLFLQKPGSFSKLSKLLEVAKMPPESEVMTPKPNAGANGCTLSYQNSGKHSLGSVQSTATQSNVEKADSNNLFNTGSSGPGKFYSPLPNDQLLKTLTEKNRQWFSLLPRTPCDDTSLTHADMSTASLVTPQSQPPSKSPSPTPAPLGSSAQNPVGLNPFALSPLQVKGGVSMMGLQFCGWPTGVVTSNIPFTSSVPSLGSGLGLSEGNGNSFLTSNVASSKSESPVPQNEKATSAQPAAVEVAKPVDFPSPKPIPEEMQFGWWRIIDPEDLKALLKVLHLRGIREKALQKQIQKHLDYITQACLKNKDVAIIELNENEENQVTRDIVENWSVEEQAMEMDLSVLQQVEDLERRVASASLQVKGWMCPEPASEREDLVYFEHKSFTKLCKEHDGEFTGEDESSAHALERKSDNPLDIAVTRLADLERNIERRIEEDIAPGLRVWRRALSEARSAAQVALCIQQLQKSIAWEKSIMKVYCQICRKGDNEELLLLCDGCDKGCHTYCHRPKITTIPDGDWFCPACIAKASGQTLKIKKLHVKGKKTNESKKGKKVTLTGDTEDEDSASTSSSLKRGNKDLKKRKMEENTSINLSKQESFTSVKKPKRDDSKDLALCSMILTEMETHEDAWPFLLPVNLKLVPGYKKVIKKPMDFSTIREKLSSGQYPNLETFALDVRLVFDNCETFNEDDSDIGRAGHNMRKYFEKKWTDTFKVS
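BAZ2B 50 nM plus b-H3(5-23)K14Ac 50 nM, PBS pH 7.4/0.01% Tween-20, 30 min RT; compound added (max 110 uM), 30 min RT; streptavidin donor/Ni-chelate acceptor beads 10 ug/mL final, 20 min dark; AlphaScreen read.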
The depositor's hits bear a star; u = inconclusive; x = no result given; ! = not confirmed by another sample; [ ] = another dose, or the depositor's remark. An excerpt weighted towards active compounds, which were near 10% of everything screened. Unless noted, calls follow the shape of the dose curve; as a rule, active = well fitted inhibition curve with a large enough effect; inconclusive = small, poorly fitted or top-dose-only effect; inactive = no such curve, though single readings can be large or run the other way.

SMILES	G9a inh	JMJD2A Tudor	Six1-Eya2 inh	CtBP-E1A inh	HP1b binding inh	BAZ2B block
CN(C)c1cccc2c(C=C(C#N)C#N)ccc(N(C)C)c12	8.91µM*	15.8µM*	-15.4	1.7	22.4µM*	20µM*
O=C(c1ccc(NC(=S)NCc2ccco2)cc1)N1CCOCC1	44.7µM*	-6.5%	-12.9	-26.1	9.8%	-18.4%
CCOc1c(C)cc2[nH]c(CCC(=O)O)nc2c1C	12.6µM*	-5.7%	8.6	0.0	29.1%	-3.1%
Cc1ccc2nc(N(CCN(C)C)C(=O)c3ccc4ccccc4c3)sc2c1	39.8µM*	44.7µM*	-14.3	-13.2	-2.9%	u
CN(Cc1cccs1)CC(O)COCc1ccco1 (stereo not drawn)	44.7µM*	-9.0%	0.6	-0.3	9.2%	-14.9%
O=C(CN1CCCCC1)NN(Cc1ccccc1)c1ccccc1	15.8µM*	-2.3%[11.4 µM]	11.8	x	u	50.1µM*
CC(C)C(C(=O)O)N1C(=O)/C(=C/c2cccn2C)SC1=S (stereo not drawn)	-15.9%[59 µM]	-25.1%	-3.6	-0.1	-2.0%	u
COc1ccccc1CNC(=O)CSc1cc(C)[nH]c(=O)n1	9.7%[59 µM]	-10.7%	x	x	-6.3%	-5.8%
COc1ccc(CNC(=O)C2CCN(S(=O)(=O)c3ccc4nc5c(c(C(=O)O)c4c3)CC(C)CC5)CC2)cc1 (stereo not drawn)	-13.7%[59 µM]	-9.5%	-72.7*	-81.6*	34.0%	-21.7%
COc1ccc(-c2cn(-c3ccc(C)cc3)c(=O)n2CC(=O)Nc2cccc(F)c2)cc1	u	79.4µM*	-0.1	6.2	-19.1%	u
COc1cccc(C2c3c(ncn(-c4cccc(F)c4)c3=N)Oc3ccc4ccccc4c32)c1 (stereo not drawn)	x	50.1µM*	x	x	x	x
Cc1ccccc1-c1nc2ccccc2c(=O)n1/N=C/c1ccc([N+](=O)[O-])cc1	x	-15.5%	-1.1	-1.9	16.2%	x
CCc1ccccc1NC(=O)c1ccc2c(SCC(=O)O)c3c(nc2c1)CCC3	-17.4%[59 µM]	-24.8%	x	x	1.1%	-18.8%
CC(NC(=O)c1ccccc1Cl)C(=O)NCc1cccs1 (stereo not drawn)	-36.7%	-19.3%	5.3	4.7	10.6%	19.9%
COc1ccccc1C(=O)Nc1ncc2c(n1)CC(c1ccco1)CC2=O (stereo not drawn)	50.1µM*	-30.4%	-7.7	4.8	8.0%	50.1µM*
Cc1cc2oc(C(=O)Nc3ccc(S(=O)(=O)N(C)c4ccccc4)cc3)cc(=O)c2cc1C	8.3%[59 µM]	5.9%	x	x	20.2%	-0.5%
CCCCc1nn2c(=O)cc(COC(=O)c3ccc(NC(=O)C(CC)CC)cc3)nc2s1	10.9%[12.7 µM]	-4.6%	x	x	30.2%	-10.3%
CCc1ccc(CNC(=O)c2ccc(NC(=O)N3CCCCc4ccccc43)cc2)cc1	6.6%[59 µM]	-24.0%	x	x	-13.2%	-3.0%
Cc1ccc(NC(=O)CN2CCCC2)cc1Br	50.1µM*	56.2µM*	4.9	-2.6	0.5%	u
COc1cc2c(cc1OC)-c1c(OC)c(OC)cc3ccnc(c13)C2=O	-15.0%	-24.6%	u	-71.3*	42.2%	14.1µM*
O=C(NCc1cccnc1)c1cc2ccccc2oc1=O	50.1µM*	-9.3%	4.4	1.4	-9.0%	-1.5%
Cc1ccc(C(=O)O)cc1NC(=O)c1cccs1	u	-11.2%	6.9	6.0	35.0%	39.4%
O=C(O)/C(CC(=O)c1ccc(Cl)cc1)=N/Nc1ccc([N+](=O)[O-])cc1[N+](=O)[O-]	-3.9%[2.33 µM]	39.8µM*	u	-16.1	-38.4%	39.8µM*
COc1cc(/C=C2\SC(=S)N(NS(=O)(=O)c3ccccc3)C2=O)cc(OC)c1OC	u	u	-21.9	-19.3	-14.3%	u
CCC(=O)Nc1nnc(S(=O)(=O)N(C)Cc2ccc(Cl)cc2)s1	-7.5%[59 µM]	-10.0%	x	x	5.5%	-13.0%
O=C(Nc1ccc2c(c1)OCCO2)c1ccc2nccnc2c1	-25.4%	-5.2%	-3.8	1.3	21.4%	-20.9%
